Inconclusive results are not listed. Activity calls are given as the source filed them. Rule for the calls, unless noted: active = hit-call score of the fitted dose curve at least 0.9, where 1 is the maximum; inconclusive = response in the unintended direction; inactive = score below 0.9.
Legend:
[1] = molecular target: Cellular tumor antigen p53 (Homo sapiens) (UniProt P04637); assay: TOX21_p53_BLA_p2_ratio: Tox21 HCT-116 p53 Agonism Beta-lactamase Assay, Ratio, Phase 2 (AID 2283592)
How it was run: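 HCT116 cells carrying a p53-responsive beta-lactamase reporter were plated, incubated 5 h at 37C, then dosed with compounds in DMSO (217-fold dilution) for 16 h. CCF4-AM substrate was added for 2 h at room temperature; the 460/530 nm emission ratio gave gain-of-signal activity relative to DMSO.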

[2] = molecular target: Cellular tumor antigen p53 (Homo sapiens) (UniProt P04637); assay: TOX21_p53_BLA_p3_ratio: Tox21 HCT-116 p53 Agonism Beta-lactamase Assay, Ratio, Phase 3 (AID 2283596)
How it was run: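 HCT116 p53-bla cells (4000/well) given compound in DMSO (217-fold dilution) after 5 h, incubated 16 h at 37C. CCF4-AM substrate 2 h at room temperature; 460/530 nm emission ratio, gain fitted against DMSO.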

[3] = TOX21_p53_BLA_p4_viability: Viability Assessment in the Tox21 HCT-116 p53 Agonism Beta-lactamase Assay, Phase 4 (AID 2283597);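 note: hits lower the luminescence signal meaning cytotoxicity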
How it was run: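 HCT116 p53-bla cells (4000/well) rested 5 h at 37C, then received compounds in DMSO (217-fold dilution) for 16 h at 37C, 5% CO2. CellTiter-Glo was added after the CCF4-AM read, and luminescence was read after 30 min at room temperature.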

[4] = molecular target: Cellular tumor antigen p53 (Homo sapiens) (UniProt P04637); assay: TOX21_p53_BLA_p5_ratio: Tox21 HCT-116 p53 Agonism Beta-lactamase Assay, Ratio, Phase 5 (AID 2283599)
How it was run: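 HCT-116 p53-bla cells (4000/well) plated 5 h, dosed with compound (217-fold DMSO dilution) for 16 h at 37 C; CCF4-AM substrate 2 h at room temperature. Activity is the 460/530 nm emission ratio (405 nm excitation), fitted in gain-of-signal direction versus DMSO.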

[5] = TOX21_p53_BLA_p5_viability: Viability Assessment in the Tox21 HCT-116 p53 Agonism Beta-lactamase Assay, Phase 5 (AID 2283600)
How it was run: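 Cells were plated at 4000/well, rested 5 h at 37C, then given compounds in DMSO (217-fold dilution) for 16 h at 37C, 5% CO2. Following the CCF4-AM beta-lactamase read, CellTiter-Glo was added and luminescence was read after 30 min at room temperature.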

[6] = molecular target: Cellular tumor antigen p53 (Homo sapiens) (UniProt P04637); assay: TOX21_p53_BLA_p4_ratio: Tox21 HCT-116 p53 Agonism Beta-lactamase Assay, Ratio, Phase 4 (AID 2283601)
How it was run: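 HCT-116 p53 beta-lactamase reporter cells (4000/well) preincubated 5 h, then compound (217-fold dilution of DMSO stock) for 16 h at 37C. CCF4-AM substrate added 2 h at room temperature; 460/530 nm emission ratio fitted upward versus DMSO.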

[7] = molecular target: PGR (gene 5241) (UniProt P06401); assay: TOX21_PR_BLA_Followup_Agonist_ratio: Tox21 HEK293 Progesterone Receptor (PR) Agonism Beta-lactamase Follow-Up Assay, Ratio (AID 2283933)
How it was run: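 Agonist-mode follow-up in HEK293T cells carrying a UAS-driven beta-lactamase reporter, grown in 2% charcoal-stripped serum. Compounds act for 16 hr; activity is the ch2/ch1 cleavage ratio, with same-well CellTiter-Glo viability run in parallel.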

[8] = molecular target: PGR (gene 5241) (UniProt P06401); assay: TOX21_PR_BLA_Followup_Antagonist_ratio: Tox21 HEK293 Progesterone Receptor (PR) Antagonism Beta-lactamase Follow-Up Assay, Ratio (AID 2283934);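 note: PR-UAS-bla HEK293T cells stimulated with 1 nM R5020 agonist for 16 hr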
How it was run: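 Antagonist mode used 1 nM R5020 (final) as agonist on a beta-lactamase reporter line in HEK293T cells. Activity was taken from the substrate cleavage ratio after 16 hr exposure.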

[9] = TOX21_PR_BLA_Followup_Agonist_viability: Viability Assessment in the Tox21 HEK293 Progesterone Receptor (PR) Agonism Beta-lactamase Follow-Up Assay (AID 2283935);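 note: signal loss means lower viability so actives are cytotoxic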
How it was run: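 Multiplexed viability counter-screen: ATP-coupled luciferase signal measured after 30 min at room temperature, following 16 hr compound treatment of PR-UAS-bla HEK293T cells grown in charcoal-stripped serum.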

[10] = TOX21_PR_BLA_Followup_Antagonist_viability: Viability Assessment in the Tox21 HEK293 Progesterone Receptor (PR) Antagonism Beta-lactamase Follow-Up Assay (AID 2283936);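 note: hits lower the luminescence signal meaning cytotoxicity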
How it was run: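 PR-UAS-bla HEK293T cells (3,000/well, 2% charcoal-stripped FBS) given compound plus R5020 agonist, 16 h at 37C. CellTiter-Glo added after bla read, 30 min at room temperature; luminescence loss indicates cytotoxicity.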

[11] = molecular target: PGR (gene 5241) (UniProt P06401); assay: TOX21_PR_LUC_Followup_Antagonist: Tox21 HEK293 Progesterone Receptor (PR) Antagonism Luciferase Follow-Up Assay (AID 2283938);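 note: curve fitted upward as signal gain over DMSO baseline despite antagonist label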
How it was run: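 HEK293-PR-A-luc cells were precultured 5 days in medium with 10% charcoal-stripped FBS, seeded 3,000/well, then exposed to compounds in DMSO for 16 h at 37C. Luciferase was read by ONE-Glo luminescence after 30 min at room temperature.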

[12] = TOX21_PR_LUC_Followup_Antagonist_viability: Viability Assessment in the Tox21 HEK293 Progesterone Receptor (PR) Antagonism Luciferase Follow-Up Assay (AID 2283940)
How it was run: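 Cellular ATP, measured with luciferase-coupled CellTiter-Glo, served as the viability endpoint after HEK293-PR-A-luc cells were exposed to test compounds for 16 h at 37C.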

[13] = TOX21_PR_LUC_Followup_Agonist_viability: Viability Assessment in the Tox21 HEK293 Progesterone Receptor (PR) Agonism Luciferase Follow-Up Assay (AID 2283941);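 note: loss of signal means cytotoxicity so actives lower viability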
How it was run: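 Luminescent ATP quantitation (CellTiter-Glo) serves as the read-out; a drop flags cytotoxic compounds. Cells are HEK293-PR-A-luc grown in 10% charcoal-stripped FBS, plated 3,000/well, and exposed to compound for 16 h.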

[14] = TOX21_p53_BLA_p3_viability: Viability Assessment in the Tox21 HCT-116 p53 Agonism Beta-lactamase Assay, Phase 3 (AID 2283593);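 note: cells exposed to compound for 16 h before reading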
How it was run: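 HCT116 cells, 4000/well, dosed 5 h after plating by pin transfer (217-fold dilution from DMSO stock) and incubated 16 h at 37C, 5% CO2. Viability read as ATP luminescence with CellTiter-Glo after 30 min at room temperature.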

[15] = CCTE_Harrill_HTTr_Viability_MCF7: CCTE's 6-hour Cell Viability Assessment for the High-Throughput Transcriptomics (HTTr) Platform, in MCF-7 cells cultured in DMEM + 10% fetal bovine serum, Harrill Lab (AID 2284010; active = hit-call score of the fitted dose curve at least 0.9, where 1 is the maximum; inactive = score below 0.9)
How it was run: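 Viability measured through PI dye exclusion by high-content imaging at 6 h post-dosing.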

[16] = CCTE_Harrill_HTTr_Apoptosis_MCF7: CCTE's 6-hour Apoptosis Assessment for the High-Throughput Transcriptomics (HTTr) Platform, in MCF-7 cells cultured in DMEM + 10% fetal bovine serum, Harrill Lab (AID 2284011; active = hit-call score of the fitted dose curve at least 0.9, where 1 is the maximum; inactive = score below 0.9)
How it was run: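 MCF-7 cells in DMEM + 10% fetal bovine serum were exposed to chemicals for 6 hours over an eight-point dilution series. Caspase-3/7 activation was imaged by high content imaging with CellEvent Caspase 3/7 Green; bidirectional fitting used DMSO as baseline.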

[17] = CCTE_Harrill_HTTr_CellCount_MCF7: CCTE's Cell Proliferation Assessment for the High-Throughput Transcriptomics (HTTr) Platform, Harrill Lab (AID 2284012);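 note: count of Hoechst-stained nuclei per well by high-content imaging in MCF-7 cells; cells exposed to compound for six hours; intended direction is loss of nuclei count meaning fewer cells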
How it was run: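 Nuclei counting (Hoechst, high content imaging) in MCF-7 after a 6 h treatment at eight concentrations. Activity fitted bidirectionally, DMSO as negative control.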

Measured: AC50

Chain of Cellular tumor antigen p53 (Homo sapiens) (P04637 whole entry, looked up): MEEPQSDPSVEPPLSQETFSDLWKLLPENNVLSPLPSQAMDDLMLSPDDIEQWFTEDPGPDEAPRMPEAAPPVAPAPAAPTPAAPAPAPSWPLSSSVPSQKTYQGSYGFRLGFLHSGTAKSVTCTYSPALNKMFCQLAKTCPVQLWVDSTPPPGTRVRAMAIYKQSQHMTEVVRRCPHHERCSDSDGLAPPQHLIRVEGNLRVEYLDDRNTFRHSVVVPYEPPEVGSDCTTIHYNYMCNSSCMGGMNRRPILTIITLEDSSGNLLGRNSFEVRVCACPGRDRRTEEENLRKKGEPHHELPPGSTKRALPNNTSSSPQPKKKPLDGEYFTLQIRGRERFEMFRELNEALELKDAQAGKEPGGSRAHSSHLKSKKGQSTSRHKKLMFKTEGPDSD
Chain of PGR (gene 5241) (P06401 whole entry, looked up): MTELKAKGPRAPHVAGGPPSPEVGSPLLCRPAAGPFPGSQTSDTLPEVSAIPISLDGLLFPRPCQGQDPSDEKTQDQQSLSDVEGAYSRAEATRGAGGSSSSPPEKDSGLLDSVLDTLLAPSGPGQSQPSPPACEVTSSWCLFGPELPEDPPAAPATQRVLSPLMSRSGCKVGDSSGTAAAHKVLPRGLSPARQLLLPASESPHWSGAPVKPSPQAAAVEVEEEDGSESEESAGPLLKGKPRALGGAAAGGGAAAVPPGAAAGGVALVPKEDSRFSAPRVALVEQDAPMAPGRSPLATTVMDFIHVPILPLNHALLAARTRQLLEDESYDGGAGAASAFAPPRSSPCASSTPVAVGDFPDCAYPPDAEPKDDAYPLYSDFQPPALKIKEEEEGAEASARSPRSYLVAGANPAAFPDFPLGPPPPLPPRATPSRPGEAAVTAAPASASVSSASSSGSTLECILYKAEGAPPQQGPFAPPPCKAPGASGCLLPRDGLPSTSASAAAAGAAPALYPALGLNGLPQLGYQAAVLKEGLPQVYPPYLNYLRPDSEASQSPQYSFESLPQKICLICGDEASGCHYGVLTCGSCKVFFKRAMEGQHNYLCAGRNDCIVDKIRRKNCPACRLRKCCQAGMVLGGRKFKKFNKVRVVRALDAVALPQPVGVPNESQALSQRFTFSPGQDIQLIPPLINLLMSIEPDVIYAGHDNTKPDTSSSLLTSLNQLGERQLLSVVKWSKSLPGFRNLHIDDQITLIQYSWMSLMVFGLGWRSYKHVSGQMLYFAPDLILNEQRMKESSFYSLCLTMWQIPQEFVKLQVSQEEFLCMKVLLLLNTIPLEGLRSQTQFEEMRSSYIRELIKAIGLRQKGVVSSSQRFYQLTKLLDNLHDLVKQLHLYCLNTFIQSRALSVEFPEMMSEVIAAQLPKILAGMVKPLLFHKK

Clc1cccc(N2CCNCC2)c1
inactive: [1] | [2] | [3] | [4]

C#C[C@]1(O)CC[C@H]2[C@@H]3CCC4=CC(=O)CCC4=C3C=C[C@@]21CC
active: [7] 0.144 µM
not listed: [14] | [15] | [16] | [17]
inactive: all other assays above

C[C@@H]([C@H](O)c1ccccc1)N(C)C
inactive: [1] | [2] | [3] | [4] | [6]

CN(C)CCc1c[nH]c2cccc(O)c12
inactive: [1] | [2] | [3] | [4]

Nc1cc(Cl)ccc1O
active: [1] 49.9 µM | [2] 59.7 µM | [4] 62.6 µM | [6] 54.8 µM
inactive: [3] | [5]

NC1=NC(=O)N2CC12 (configuration not stated)
inactive: [1] | [2] | [3] | [4] | [6]

Oc1cccc(Cl)c1Cl
inactive: [1] | [2] | [3] | [4] | [5]

N#CC(Cl)Cl
inactive: [1] | [2] | [3] | [4] | [5] | [6]

CC(N)=S
inactive: [1] | [14] | [5] | [6] | [15] | [16] | [17]

c1ccc2c(c1)OCC(C1=NCCN1)O2 (configuration not stated)
inactive: [1] | [2] | [3] | [4]

Oc1ccc2c3c1O[C@H]1[C@@H](O)C=C[C@H]4[C@@H](C2)NCC[C@@]341
inactive: [1] | [2] | [3] | [4] | [6]

COc1ccc(C(CN(C)C)C2(O)CCCCC2)cc1 (configuration not stated)
inactive: [1] | [2] | [4] | [5] | [6]

CN(C)CCc1c[nH]c2ccc(O)cc12
inactive: [1] | [2] | [4]

O=C1NCN(c2ccccc2)C12CCN(CCCOc1ccc(F)cc1)CC2
inactive: [1] | [2] | [3] | [5] | [6]

Reference: PubChem BioAssay (EPA / NIEHS)
